# Laboratory results from PubChem BioAssay AID1479 (National Center for Advancing Translational Sciences (NCATS), 2009).
# About 820 (0.29%) of roughly 280,000 compounds were called active. Not shown: some 1% with an inconclusive outcome. Calls follow the shape of the dose curve; as a rule, active = well fitted curve in either direction with a large enough effect; inconclusive = small, poorly fitted or top-dose-only effect; inactive = flat fitted curve, though single readings scatter. Shown is part of a subset that was picked to be rich in actives. A call without a number means that no potency is given here.
# Test: Total Fluorescence Counterscreen for Inhibitors of the Interaction of Thyroid Hormone Receptor and Steroid Receptor Coregulator 2
# Conditions: TRb/SRC2 Texas Red total fluorescence interference; series mostly up to 106 µM
# How it was run: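 Flags fluorescent or light-absorbing compounds by total fluorescence, S + 2P, at 555 nm excitation and 632 nm emission. Mixture: 20 nM Texas Red SRC2 peptide, 0.6 uM human TRb LBD, 1 uM T3, 5% DMSO; compound exposure 5 h at ambient temperature.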
# Potency is read from the fitted curve at half-maximal effect; tags tell the direction and shape of the fitted curve or compound fluorescence and quenching.
row,SMILES,Potency
1,CCCC(=O)Nc1ccc(NC(=O)c2sc3ccccc3c2Cl)cc1,1.26 µM [quencher] (active)
2,COC(=O)c1sc(=S)n(-c2ccccc2)c1N,inactive
3,CCOC(=O)c1ccc(NC(=O)c2csc3c2CCCCC3)cc1,inactive
4,O=C(Nc1ccc2c(c1)OCCO2)c1ccc(Cl)c(S(=O)(=O)N2CCCCC2)c1,inactive
5,Cc1ccc(-n2nc(C)c3c(C)cc(=O)n(CC(=O)Nc4ccc(C(C)C)cc4)c32)cc1,inactive
6,CCOC(=O)c1c(N)sc(C(C)=O)c1C,inactive
7,CCOCCCNC(=O)c1c(NC(=O)c2nc(SC)ncc2Cl)sc2c1CCCC2,inactive
8,O=[N+]([O-])c1cccc(S(=O)(=O)N2CCCCCC2)c1,inactive
9,CCCSc1nc2sc3c(c2c(=O)n1-c1cccc(Br)c1)CC(C)(C)OC3,inactive
10,CC(C)(C)c1ccc(C(=O)NCC(c2ccc(Cl)cc2)N2CCOCC2)cc1 (stereo unspecified),10 µM [quencher] (active)
11,COc1ccc(S(=O)(=O)NCc2cccn2Cc2cccc(C)c2)cc1Cl,inactive
12,COc1ccc(OC)c(NC(=O)CSC2=Nc3ccccc3C3=NC(CC(=O)NCCc4ccccc4)C(=O)N23)c1 (stereo unspecified),inactive
13,COc1ccc(-c2nnc(SCC(=O)Nc3ccc(C(C)C)cc3)nc2-c2ccc(OC)c(OC)c2)cc1OC,inactive
14,CCOC(=O)c1scc(-c2ccc(C)cc2)c1S(=O)(=O)Nc1cc(C)ccc1C,inactive
15,COc1cccc(-c2nc(S(=O)(=O)c3ccc(C)cc3)c(NCc3ccccc3)o2)c1,inactive
16,CCOC(=O)c1ccc(NC(=O)CCn2c(=O)oc3ccccc32)cc1,501 µM [quencher] (active)
17,Cc1ccc(/C=N/NC(=S)Nc2cccc(S(=O)(=O)N(C)C)c2)o1,inactive
18,CCC(Sc1nnc(-c2ccc(OC)cc2)c(-c2ccc(OC)cc2)n1)C(=O)NC1CCCCC1 (stereo unspecified),inactive
19,COc1cccc(CN2C(=O)CCC2(C)C(=O)NC2CCCCCC2)c1 (stereo unspecified),inactive
20,COc1ccc(OC)c(CN2C(=O)CCC2(C)C(=O)NC2CCCCCC2)c1 (stereo unspecified),inactive
21,CN(C)S(=O)(=O)c1cccc(NC(=S)NCc2ccc3c(c2)OCO3)c1,inactive
22,CCOc1ccc(N2CC(C)Cn3c2nc2c3c(=O)n(Cc3c(F)cccc3Cl)c(=O)n2C)cc1 (stereo unspecified),inactive
23,COCCCNC(=O)c1c(NC(=O)c2cc(=O)c3cc(C)c(C)cc3o2)sc2c1CCCC2,inactive
24,Fc1ccc(-c2nn(-c3ccccc3Cl)c3c2cnc2ccccc23)cc1,inactive
25,CN(C)c1ccc(N/C=C/C(=O)C(F)(F)F)cc1,44.7 µM [fluorescent] (active)
26,COc1cccc(CNC(=O)c2ccc3c(c2)N(Cc2ccc(C(F)(F)F)cc2)C(=O)c2ccccc2S3)c1OC,31.6 µM [quencher] (active)
